Assay outcomes as filed in PubChem BioAssay.
TDP1 inh = TDP1 (human) enzyme inhibition; Potency, µM (titrated, usually from 130 µM), hits mostly inhibitors; 350,000 compounds, 0.28% hits; Q9NUW8; recombinant TDP1, AlphaScreen DNA substrate cleavage; further: nearly all actives have a fitted effect of over 40% in size
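AlphaScreen read-out: signal falls as enzyme removes the 3' tyrosine-FITC from a 5'-biotinylated DNA oligo (15 nM, 5 min, RT). Enzyme was E. coli-made recombinant Tdp1 at 1 nM, exposed to compound for 15 min beforehand; beads 10 ug/ml, 10 min.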
HP1b chromo inh = inhibitors of HP1-beta chromodomain binding to methylated histone tails. P83916. AlphaScreen HP1-beta / biotin-H3K9me3 peptide binding. Potency, µM (series often up to 114 µM), most hits filed as inhibitors. 390,000 compounds, 0.56% hits. AID 540317; further: nearly all actives have a fitted effect of over 70% in size
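Compound inhibition of the preformed complex between 50 nM HP1-beta and 50 nM biotinylated H3K9me3 peptide was read by AlphaScreen. Buffer was PBS pH 7.4 with 0.01% Tween-20. Incubations ran 30 min at room temperature, with 10 ug/mL donor/acceptor beads.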
CtBP-E1A blk = CtBP/E1A binding inhibition | AlphaScreen GST-E1A/His-CtBP binding, 1536-well; hits give low values | activity change, % (no concentration beside the values) | 340,000 compounds, 0.49% hits; in the data active means activity change below about -65%; inconclusive means mostly about -30% to -63%
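Steps: dispense buffer (Tris pH 8.0, NaCl 300 mM, TCEP 1 mM, BSA, Tween 20); add 5X protein mix (GST-E1A, His-CtBP, 125 nM each); pin 23 nL compound; 2 h at 37 °C, dark; add 5X beads (50 ug/mL); 1 h; read.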
JMJD2A Tudor inh = JMJD2A Tudor domain (human) inhibition; AlphaScreen JMJD2A-Tudor / H3K4me3 peptide binding; Potency, µM (titrated, usually from 114 µM), actives largely listed as inhibitors; 390,000 compounds, 4.4% hits; further: nearly all actives have a fitted effect of over 50% in size
Six1-Eya2 blk = inhibitors of human Six1/Eya2 interaction. AlphaScreen GST-Six1/His-Eya2 binding, biochemical; hits give low values. 360,000 compounds, 0.56% hits. Q15475+O00167. activity change, % (concentration not given with the values); in the data active means activity change below about -65%; inconclusive means mostly about -30% to -63%
Target sequence (O00167 whole entry, looked up): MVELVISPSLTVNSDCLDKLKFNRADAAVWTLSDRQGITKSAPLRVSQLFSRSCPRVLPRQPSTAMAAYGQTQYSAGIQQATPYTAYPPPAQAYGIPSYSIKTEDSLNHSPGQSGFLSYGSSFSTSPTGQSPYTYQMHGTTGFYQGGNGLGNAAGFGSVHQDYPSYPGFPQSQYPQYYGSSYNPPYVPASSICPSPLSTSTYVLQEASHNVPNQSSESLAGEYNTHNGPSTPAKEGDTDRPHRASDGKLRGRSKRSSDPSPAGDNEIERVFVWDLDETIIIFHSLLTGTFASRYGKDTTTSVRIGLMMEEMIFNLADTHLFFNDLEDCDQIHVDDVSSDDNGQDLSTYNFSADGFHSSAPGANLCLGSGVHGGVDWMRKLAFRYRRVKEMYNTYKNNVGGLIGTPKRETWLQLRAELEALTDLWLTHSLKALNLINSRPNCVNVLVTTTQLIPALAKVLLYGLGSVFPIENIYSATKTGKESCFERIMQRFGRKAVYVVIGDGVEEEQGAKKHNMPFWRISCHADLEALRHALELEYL
Target sequence (Q15475 whole entry, looked up): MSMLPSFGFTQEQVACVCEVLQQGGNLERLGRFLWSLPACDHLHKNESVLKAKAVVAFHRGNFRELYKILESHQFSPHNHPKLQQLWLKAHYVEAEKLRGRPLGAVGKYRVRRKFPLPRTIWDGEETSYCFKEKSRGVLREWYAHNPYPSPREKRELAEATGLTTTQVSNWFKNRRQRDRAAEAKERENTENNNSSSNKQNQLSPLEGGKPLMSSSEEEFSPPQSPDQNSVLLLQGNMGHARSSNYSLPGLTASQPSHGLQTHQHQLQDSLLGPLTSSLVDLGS
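AlphaScreen luminescence read after one hour at 37 °C in darkness. Pin-transferred compounds met GST-Six1 and His-Eya2 protein (5X stock 250 nM/500 nM) plus glutathione donor and Ni-chelate acceptor beads (5X, 50 ug/mL).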
BAZ2B block = inhibitors of human BAZ2B bromodomain. 360,000 compounds, 4.4% hits. Potency, µM (series often up to 114 µM), most hits filed as inhibitors. Q9UIF8. AlphaScreen BAZ2B-H3K14Ac peptide displacement. AID 504333; further: nearly all actives have a fitted effect of over 60% in size
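Inhibition is scored as reduced AlphaScreen emission. The BAZ2B/b-H3(5-23)K14Ac complex (50 nM each) in PBS pH 7.4, 0.01% Tween-20 meets compound (up to 110 uM) for 30 min at RT before bead addition.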
Numbers stand for hits; i = inactive; ? = inconclusive; nt = no result shown; [ ] = remark or other dose. A selection: hits, their analogues and other compounds. The true share with any hit is near 5.3%. Unless noted, the call rests on the fitted dose curve; in most records, active means well fitted inhibition curve with a large enough effect; inconclusive means small, poorly fitted or top-dose-only effect; inactive means no such curve, though single readings can be large or run the other way.

SMILES	TDP1 inh	HP1b chromo inh	CtBP-E1A blk	JMJD2A Tudor inh	Six1-Eya2 blk	BAZ2B block
O=c1[nH]c(SCc2ccc(Br)cc2)nc2c1CCCC2	i	i	nt	i	nt	i
CCc1ccccc1NC(=O)CN(c1cc(C(F)(F)F)ccc1Cl)S(=O)(=O)c1ccccc1	nt	?	nt	i	nt	i
C#CCOCCOCCOCCNc1nc(N2CCN(C(=O)[C@H](CCCN=C(N)N)n3cc(C(N)[C@@H](C)CC)nn3)CC2)nc(N2CCN(C(=O)[C@H](CC(N)=O)n3cc([C@@H](N)C(C)C)nn3)CC2)n1 (stereo partly drawn)	i	i	i	79µM	i	nt
Cc1c([C@H]2[C@@H](CC#N)C2(C)C)c2ccccc2n1C	i	?	i	?	i	22µM
Cc1cc(NC(=O)N(C)CCc2c(C)nn(C)c2C)ccc1Br	i	i	nt	i	nt	i
CCn1c(COc2ccc(=O)n(-c3ccccc3)n2)n[nH]c1=S	i	i	i	20µM	i	i
S=c1[nH]nc(-c2ccco2)n1/N=C/c1ccccn1	i	nt	nt	nt	nt	50µM
COc1ccc(CN2CCC(C(=O)NCCc3ccc(OC)c(OC)c3)CC2)c(OC)c1	i	i	i	i	i	i
COc1ccc(-c2oc(NC(=O)CCl)c(C#N)c2-c2ccc(OC)cc2)cc1	i	i	i	?	i	50.1µM
Cc1ccccc1CN1CCN(CC2CC3C=CC2C3)CC1 (stereo not drawn)	i	?	i	5.62µM	i	22.4µM
COc1cc(NC(=O)CSc2nnc(C)n3c2cc2oc(C)cc23)cc(OC)c1	i	i	nt	i	nt	i
COc1ccc(-n2nc3c(c2NC(=O)C(=O)NCc2ccccc2)CSC3)cc1	i	i	nt	i	nt	i
Cc1ccc(S(=O)(=O)Cc2cc(F)c([N+](=O)[O-])cc2[N+](=O)[O-])cc1	i	i	i	i	i	56µM
CCOC(=O)C1CCN(Cc2ccccc2C)CC1	i	i	i	i	i	56µM
CCOC(=O)C1CCN(C/C=C/c2ccccc2[N+](=O)[O-])CC1	nt	i	i	2.2µM	i	?
COCCCNC(=O)Cn1cnc2sc(C)c(S(=O)(=O)N3CCC(C)CC3)c2c1=O	i	i	nt	i	nt	i
CCc1nc2ccccc2c(C(=O)OCC(=O)N(C)Cc2ccccc2)c1C	i	i	i	i	i	nt
Nc1nonc1C(=O)NCCNCc1cccc(Cl)c1Cl	i	i	nt	i	nt	i
CCCn1c(=O)c2sccc2n2c(CCCC(=O)Nc3ccccc3OCC)nnc12	i	i	nt	i	nt	i
CCOC(=O)C1CCCN(CC(O)COC(c2ccccc2)c2ccccc2)C1 (stereo not drawn)	i	i	i	i	i	i
CC1CN(c2ccc([N+](=O)[O-])cn2)CC(C)O1 (stereo not drawn)	i	i	i	i	i	i
Cn1cc(C(=O)O)c(=O)c2cc(S(=O)(=O)N3CCOCC3)ccc21	i	i	nt	i	nt	i
COc1cc(S(=O)(=O)N(Cc2cccnc2)Cc2ccco2)ccc1-n1cnnn1	i	i	i	28.2µM	i	56.2µM
O=C(Cn1cnc([N+](=O)[O-])n1)c1ccccc1	i	i	i	i	i	i
CCOC(=O)c1cccnc1SC(CC)C(=O)N1CCOCC1 (stereo not drawn)	i	i	i	i	i	i
SMILES	TDP1 inh	HP1b chromo inh	CtBP-E1A blk	JMJD2A Tudor inh	Six1-Eya2 blk	BAZ2B block
O=C(CSCC(=O)NN=Cc1ccccc1O)NN=Cc1ccccc1O	nt	i	i	i	-83	nt
O=S(=O)(Nc1ccc2nc(-c3ccc(F)cc3)oc2c1)c1ccccc1	i	i	nt	i	nt	i
COc1ccc2cc(C(=O)N/N=C/c3sc4ccccc4c3O)ccc2c1	i	?	?	?	?	?
O=C(O)c1cc(-c2ccco2)nn1-c1ccc(Cl)cc1	14µM	?	i	50µM	?	50µM
Cc1ccc2c(c1)c1c(n2C)-c2[nH]ncc2CC1	i	?	i	?	i	45µM
COc1ccccc1NS(=O)(=O)c1cccc(-n2c(O)c(C=Nc3ccccc3C(=O)O)c3ccccc3c2=O)c1	i	?	i	56µM	?	40µM
O=C(c1ccccc1)N1CCN(c2nc(-c3cccs3)nc3ccccc23)CC1	i	nt	nt	?	nt	nt
CCOc1cc(/C=N/Nc2ncc(C)c(=O)[nH]2)ccc1O	nt	i	-81	i	?	i
O=C(NCC(=O)N1CCCC1)NN=Cc1ccccc1O	nt	nt	-77	nt	?	nt
CC(=O)c1ccc(-n2c(CCC(=O)O)ccc2-c2ccc(C)cc2)cc1	nt	i	i	?	i	i
CCN(CC)C1=CC(=O)OC12CCCCC2	i	i	i	31.6µM	i	i
O=C(CCCCn1c(=S)[nH]c2ccsc2c1=O)NCc1ccco1	i	i	i	25µM	i	i
O=C(c1cccn1-c1nnc(N2CCCC2)s1)N1CCN(c2ccccc2)CC1	i	i	nt	i	nt	i
COc1ccc(C(=O)N/N=C(/C)c2ccc(N3CCCCC3)cc2)cc1	i	i	i	50µM	i	i
Nc1nc(-c2ccccn2)nc(N)c1Cc1ccccc1F	i	i	-90	?	-74	6.3µM
Fc1ccc(CNc2ccc(N3CCN(Cc4ccccc4)CC3)cc2)cc1	i	22.4µM	-73.5	20µM	-72.3	10µM
O=c1cc2ncc(-c3[nH]ncc3[N+](=O)[O-])cn2[nH]1	i	i	i	i	i	?
CCOc1ccccc1CNc1ccc2cc(S(=O)(=O)N3CCC(C)CC3)ccc2n1	i	i	nt	i	nt	i
O=C(N/N=C/c1ccc(O)cc1)c1cccc(C(F)(F)F)c1	i	i	i	i	i	i
Cc1c(Cl)cccc1NC(=O)c1cc(-c2cccs2)on1	i	i	nt	i	nt	i
Cc1ccc(S(=O)(=O)N2C(=O)[C@@H]3Cc4ccccc4CN3C2=O)cc1	nt	i	i	7.94µM	i	i
CCOC(=O)c1sc(=S)n(C)c1C	i	i	i	i	i	i
O=C(NC1CC1)c1ccc2nc(-c3ccco3)c(-c3ccco3)nc2c1	?	22µM	nt	20µM	nt	nt
COc1ccc(OCC(O)CN(CC(O)COc2ccc(OC)cc2)c2cccc(O)c2)cc1 (stereo not drawn)	i	i	i	?	i	45µM
Clc1ccc(SCCn2cncn2)cc1	i	?	i	45µM	i	?
CC(=O)Nc1cc(=O)c2cccnc2[nH]1	nt	i	i	50.1µM	?	nt
Cn1c(=O)n(C)c2cc(/C=N/N=C3/NC(=O)C(CC(=O)O)S3)ccc21 (stereo not drawn)	i	?	i	32µM	i	50µM
O=C1CCC(C(=O)N2CCCC(C(=O)c3ccc4ccccc4c3)C2)=NN1 (stereo not drawn)	i	i	i	i	i	i
CCC(C)NC(=O)C1CCN(C(=O)c2ccccc2)CC1 (stereo not drawn)	i	i	i	i	i	i
